Marburg entry inh = qHTS for inhibitors of binding or entry into cells for Marburg Virus; AID 540276, 2011; hit rate 1.8% among 300,000; Marburg virus pseudotyped entry inhibition, cell reporter; Potency, µM (doses to about 37.8 µM), hits mostly inhibitors; calls by dose curve; tested in HEK293 cells
Shiga toxin inh = A qHTS for Small Molecule Inhibitors of Shiga Toxin | AID 2315, 2010 | inhibition, % at 38.7 µM | Vero cells, Shiga toxin protein synthesis inhibition reporter | hit rate 9.2% among 290,000; in the data active = inhibition mostly above about 28%, no sharp cut-off; inactive = mostly below about 43%
FMDV antiviral = High Throughput Screening for Foot and Mouth Disease Virus Antivirals; AID 1159524, 2015; FMDV antiviral cell-based qHTS; Potency, µM (doses to about 57.9 µM), hits mostly inhibitors; hit rate 1.2% among 410,000; calls by dose curve; tested in HEK293T cells; note: read-out not given here; nearly all actives have a fitted effect of over 45% in size
CHX counter = Cycloheximide Counterscreen for Small Molecule Inhibitors of Shiga Toxin | hit rate 12% among 300,000 | cell reporter, cycloheximide protein synthesis inhibition counterscreen | max response, %; in the data active = max response mostly above about 13%, no sharp cut-off; inactive = mostly below about 14%; note: read at 38.3 µM for the half of the compounds with a filed dose
LASV entry inh = qHTS for Inhibitors of binding or entry into cells for Lassa Virus; Lassa virus pseudotype entry inhibition, cell reporter; Potency, µM (series often up to 37.9 µM), most hits filed as inhibitors; hit rate 1.2% among 300,000; calls by dose curve; tested in HEK293 cells; note: nearly all actives have a fitted effect of over 50% in size
HCV inhibitor = qHTS Assay for Inhibitors of Hepatitis C Virus (HCV); hit rate 3.4% among 340,000; Huh7.5.1 HCVcc-Cre infection, luciferase reporter, 44 h; Potency, µM (highest dose often 41.8 µM), actives largely listed as inhibitors; active = well fitted inhibition curve with a large enough effect; inconclusive = small, poorly fitted or top-dose-only effect, or another doubt; inactive = no such curve, though single readings can be large or run the other way
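After 44 h co-culture of compound, cells and HCVcc-Cre (~0.5 moi), substrate is added for 15 min at room temperature and luciferase measured over 15 sec. Cells were seeded at 1,000/well and pre-cultured 4 h.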
A number is an active result; . = inactive; ? = inconclusive; / = no result given. Most compounds without a hit are left out; they make up all but 13% or so of the library.

SMILES	Marburg entry inh	Shiga toxin inh	FMDV antiviral	CHX counter	LASV entry inh	HCV inhibitor
Cc1cccc[n+]1CC(=O)/C=C1\N(C)c2ccccc2C1(C)C	?	.	?	.	?	.
CC(=O)NC1=NN(C(C)=O)C(C)(c2ccccc2)S1 (centres undefined)	?	.	/	.	.	.
O=C(c1cc2cc(Cl)ccc2[nH]1)N1CCc2ccccc2C1	/	.	.	.	/	?
COCCCN(C(=O)c1cc2c(s1)CCCCC2)c1c(N)n(Cc2ccccc2)c(=O)[nH]c1=O	.	/	.	/	10µM	?
C[C@@H](NC(=O)C1(c2ccccc2)CCN(C(=O)OC(C)(C)C)CC1)C(=O)N[C@@H](C(=O)O)c1ccccc1	/	.	.	.	/	.
O=C(NCc1nnc(SCc2ccc(F)cc2)n1-c1ccccc1)C12CC3CC(CC(C3)C1)C2	?	.	39.8µM	.	?	.
COc1cccc(Cn2cccc(NC(=O)NCc3ccccc3)c2=O)c1	.	.	.	.	?	?
CC(C)Cc1nc(N2CCN(C(=O)c3ccco3)CC2)c(C#N)c2c1CCCC2	/	.	?	.	/	10µM
COc1cccc(S(=O)(=O)Nc2ccc3c(c2)[C@@H]2C[C@H](CC(=O)NCCc4ccccc4)O[C@H](CO)[C@@H]2O3)c1	/	/	.	/	/	/
CCOC(=O)c1c(C)oc2c1c(CN1CCN(CCO)CC1)c(O)c1ccccc12	?	118	.	36	.	?
C/C=C(\C)C(=O)OC1[C@H](OC(C)=O)C2(CO)C(CC1(C)C)C1=CCC3C4(C)CCC(O[C@@H]5O[C@H](C(=O)O)[C@@H](O[C@@H]6O[C@H](CO)[C@@H](O)[C@H](O)[C@H]6O)[C@H](O)[C@H]5O[C@H]5O[C@H](CO)[C@@H](O)[C@H](O)[C@H]5O)[C@](C)(CO)C4CCC3(C)[C@]1(C)C[C@H]2O (some centres undefined)	/	/	28.2µM	/	/	3.16µM
COc1ccccc1NS(=O)(=O)c1ccc2c(c1)NC(=O)C(C)S2 (centres undefined)	/	.	.	23	/	.
CSc1nsc(N/N=C/c2ccc3c(c2)OCO3)c1C#N	/	84	.	41	/	.
O=[N+]([O-])c1cccc(CSc2ncnc3ccccc23)c1	.	.	.	.	.	.
Oc1ccccc1C=NNc1nc2ccccc2s1	?	/	.	/	?	?
Cn1nc(C(=O)Nc2nc3ccccc3[nH]2)ccc1=O	?	84	.	46	?	.
COc1ccc(/C=C/C(=O)N2CCNC(=O)C2)c(OC)c1	/	.	.	14	/	.
Cc1ccc(NC(=S)NCc2ccc3c(c2)OCO3)cc1C	.	.	.	.	.	.
Cc1cccc(N=Cc2c(O)n(C)c(=O)n(C)c2=O)c1	.	25	.	.	.	.
FC(F)(F)c1nnc(-c2ccccc2)nc1Sc1ccccc1	?	.	?	.	.	?
O=C1c2cccc(OCC(=O)N3CCCc4ccccc43)c2CCN1Cc1ccc(Br)cc1	?	.	?	.	21µM	?
CCC(CC)C(=O)N1CCCC(c2nc(-c3cccs3)no2)C1 (centres undefined)	.	61	.	.	.	.
O=C(Nc1ccc(Oc2cccnc2)cc1)c1cccc([N+](=O)[O-])c1	.	44	.	16	.	?
Nc1c(-c2ccccc2)cnn1-c1cccc(Cl)c1	?	82	.	51	?	.
O=C(/C=C/Nc1ccc(S(=O)(=O)Nc2ncccn2)cc1)c1ccc2ccccc2c1	.	.	.	.	.	?
SMILES	Marburg entry inh	Shiga toxin inh	FMDV antiviral	CHX counter	LASV entry inh	HCV inhibitor
CCOC(=O)c1cnc2ccc(C)cc2c1Sc1ccccc1	.	62	.	34	.	?
CN(C)CCCNC(=O)C(=O)NCC(c1cccs1)S(=O)(=O)c1ccc(F)cc1 (centres undefined)	.	/	.	/	.	.
COC(=O)[C@H](Cc1ccccc1)NC(=O)C1CCN(C(=O)[C@H](C)NS(=O)(=O)c2ccc(C)cc2)CC1	/	.	.	.	/	.
COc1ccc(C(=O)Nc2cccc(-c3cn4ccsc4n3)c2)cc1OC	/	/	.	/	?	/
O=[N+]([O-])c1ccc(N2CCN(c3ccc([N+](=O)[O-])cc3CO)CC2)c(CO)c1	.	.	?	.	.	3.2µM
CC(=O)c1ccc(NC(=O)CSc2nc(N)c3cc4c(nc3n2)CCCC4)cc1	.	66	.	37	.	.
Cc1ccc(C)c(OCC(=O)Nc2ccc(S(=O)(=O)N3CCN(C)CC3)cc2)c1	.	.	.	.	.	.
COc1cc(Cl)c(C)cc1NC(=O)COc1ccccc1[N+](=O)[O-]	.	.	.	.	.	.
Clc1ccc(/C=C/c2ncc3ccccn23)cc1	?	83	.	33	.	.
CCCc1nn(C)c(C(=O)Nc2ccc(C(C)(C)C)cc2)c1Cl	.	.	.	.	.	.
Oc1ccccc1/C=N/N1CCCCC1	.	84.9	.	39.5	.	.
CCn1c(SCC(=O)Nc2nc(-c3ccc(C)cc3)cs2)nnc1-c1ccccc1	?	.	13µM	.	?	7.9µM
CC(=O)N/C(N)=N/c1nc(=O)c2ccccc2s1	/	55	.	35	/	.
Cc1ccc2[nH]c(C(F)(F)F)cc(=O)c2c1	?	.	.	.	?	.
COCCNC(=O)c1ccc(CS(=O)(=O)c2ccc(Cl)cc2)o1	.	.	.	.	.	.
Cc1cccc(Nc2nc(-c3ccc(O)cc3O)cs2)n1	?	109	.	38	.	?
COCCCNC(=O)COc1ccc(Cl)c(C)c1	?	.	.	18	.	.
Cc1ccc(N/N=C/c2c(O)n(-c3ccccc3)c(=O)[nH]c2=O)cc1	?	.	.	22	?	.
O=C(NCCc1ccccc1)c1c2c(nc3ccccc13)C(=O)N(C1CCCCC1)C2	/	/	.	/	.	/
Cc1cccc(Cn2c(SCC(=O)Nc3ccccc3)nc3c2c(=O)[nH]c(=O)n3C)c1	/	.	.	.	/	25µM
CCC(C)(C)NC(=O)C(C(C)C)N(CC1CCCO1)C(=O)CNS(=O)(=O)c1ccccc1 (centres undefined)	.	.	.	.	.	.
CCCCN1CC(COCc2ccccc2)Oc2cccc(Oc3ccc(F)cc3)c2S1(=O)=O (centres undefined)	/	/	.	/	?	.
CCN(CC)S(=O)(=O)c1ccc(N2CCOCC2)c(NC(=O)c2cccc3c(=O)c(C)c(-c4ccccc4)oc23)c1	/	/	?	/	/	8.9µM
O=C(NCCCOc1cccc(CN2CCCCC2)c1)c1ccc(Cl)c(Cl)c1	?	.	.	.	?	?
O=C(NCC(c1ccco1)N1CCCC1)c1cc2cc(Cl)ccc2o1 (centres undefined)	?	/	.	/	.	13µM
Cc1ccccc1CCN(C(=O)CN1C(=O)c2ccccc2S1(=O)=O)C(C(=O)NCC1CCCO1)c1ccncc1 (centres undefined)	.	.	.	.	.	.
CCS(=O)(=O)Nc1ccc(C2=NN(C(=O)c3ccco3)C(c3cccc(F)c3)C2)cc1 (centres undefined)	/	.	.	.	/	?
CC1(C)CC2CC(C)(CN2S(=O)(=O)c2ccc(C(=O)Nc3cc(S(=O)(=O)N4CCOCC4)ccc3Cl)cc2)C1 (centres undefined)	?	.	.	.	?	.
CC(C)NC(=O)c1cc(-c2cccs2)on1	?	57	.	31	?	.
